From PubChem BioAssay (NCATS)
Records with an inconclusive call do not appear. Calls of active or inactive are those of the source. Calls come from the whole dose curve; as a rule, active = well fitted curve in the direction sought with a large enough effect; inconclusive = small, poorly fitted or top-dose-only effect, or another doubt; inactive = no such curve, though single readings can be large; an effect the other way counts as inactive or inconclusive.

Tests used:
[1] = Quantitative High-Throughput drug screen in 47 multiple myeloma cell lines against the NCATS MIPE library collection: KMS12PE_JCRB cell viability assay (AID 1918972); note: nearly all actives have a fitted effect of over 30% in size
Summary of the method: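 Relative luminescence from CellTiter-Glo served as the viability signal, referenced to DMSO-treated (100%) and cell-free medium (0%) controls. Treatment lasted 48 hours at 37C with 500 cells per well.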

[2] = Quantitative High-Throughput drug screen in 47 multiple myeloma cell lines against the NCATS MIPE library collection: KMS26_JCRB cell viability assay (AID 1918975); note: nearly all actives have a fitted effect of over 45% in size
Summary of the method: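 Myeloma cell lines, 500 cells per well, exposed to MIPE 4.0 library compounds for 48 h at 37C, 5% CO2. Viability from ATP by CellTiter-Glo luminescence; normalised to DMSO (100%) and media-only (0%) wells.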

[3] = Quantitative High-Throughput drug screen in 47 multiple myeloma cell lines against the NCATS MIPE library collection: MMM1_PLB cell viability assay (AID 1918976); note: nearly all actives have a fitted effect of over 35% in size
Summary of the method: (§1)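 Readout: median RLU from CellTiter-Glo after 5 min at room temperature. Preceding step was 48 h drug treatment of 500 cells/well at 37 °C, 5% CO2, with DMSO-only and media-only control wells.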

[4] = Quantitative High-Throughput drug screen in 47 multiple myeloma cell lines against the NCATS MIPE library collection: NCIH929_DSMZ cell viability assay (AID 1918978); note: nearly all actives have a fitted effect of over 35% in size
Summary of the method: as §1

[5] = Quantitative High-Throughput drug screen in 47 multiple myeloma cell lines against the NCATS MIPE library collection: OCIMY1_PLB cell viability assay (AID 1918979); note: nearly all actives have a fitted effect of over 35% in size
Summary of the method: as §1

[6] = Quantitative High-Throughput drug screen in 47 multiple myeloma cell lines against the NCATS MIPE library collection: MM1S_ATCC cell viability assay (AID 1918980); note: nearly all actives have a fitted effect of over 45% in size
Summary of the method: as §1

[7] = Quantitative High-Throughput drug screen in 47 multiple myeloma cell lines against the NCATS MIPE library collection: MM1R_ATCC cell viability assay (AID 1918981); note: nearly all actives have a fitted effect of over 35% in size
Summary of the method: as §1

[8] = Quantitative High-Throughput drug screen in 47 multiple myeloma cell lines against the NCATS MIPE library collection: LP1_DSMZ cell viability assay (AID 1918982); note: nearly all actives have a fitted effect of over 35% in size
Summary of the method: as §1

[9] = Quantitative High-Throughput drug screen in 47 multiple myeloma cell lines against the NCATS MIPE library collection: KMS28PE_JCRB cell viability assay (AID 1918983); note: nearly all actives have a fitted effect of over 35% in size
Summary of the method: as §1

[10] = Quantitative High-Throughput drug screen in 47 multiple myeloma cell lines against the NCATS MIPE library collection: L363_DSMZ cell viability assay (AID 1918984); conditions: L363 myeloma viability, CellTiter-Glo ATP luminescence, 48 h; viability (% of control): at 45.8 µM (top of the series); note: nearly all actives have a fitted effect of over 40% in size
Summary of the method: as §1

[11] = Quantitative High-Throughput drug screen in 47 multiple myeloma cell lines against the NCATS MIPE library collection: KMS34_JCRB cell viability assay (AID 1918985); note: nearly all actives have a fitted effect of over 40% in size
Summary of the method: as §1

[12] = Quantitative High-Throughput drug screen in 47 multiple myeloma cell lines against the NCATS MIPE library collection: OCIMY7_PLB cell viability assay (AID 1918987); conditions: OCI-MY7 myeloma viability, CellTiter-Glo ATP, 48 h; viability (% of DMSO): at 45.8 µM (top of the series); note: nearly all actives have a fitted effect of over 65% in size
Summary of the method: as §1

[13] = Quantitative High-Throughput drug screen in 47 multiple myeloma cell lines against the NCATS MIPE library collection: OCIMY5_PLB cell viability assay (AID 1918988); note: nearly all actives have a fitted effect of over 65% in size
Summary of the method: as §1

[14] = Quantitative High-Throughput drug screen in 47 multiple myeloma cell lines against the NCATS MIPE library collection: OPM1_PLB cell viability assay (AID 1918989); note: nearly all actives have a fitted effect of over 40% in size
Summary of the method: as §1

[15] = Quantitative High-Throughput drug screen in 47 multiple myeloma cell lines against the NCATS MIPE library collection: SKMM1_PLB cell viability assay (AID 1919863); conditions: SKMM1 myeloma viability, CellTiter-Glo ATP, 48 h; viability: active compounds read low; note: nearly all actives have a fitted effect of over 35% in size
Summary of the method: as §1

[16] = Quantitative High-Throughput drug screen in 47 multiple myeloma cell lines against the NCATS MIPE library collection: U266_ATCC cell viability assay (AID 1919864); note: nearly all actives have a fitted effect of over 35% in size
Summary of the method: as §1

[17] = Quantitative High-Throughput drug screen in 47 multiple myeloma cell lines against the NCATS MIPE library collection: XG6_PLB cell viability assay (AID 1919865); note: nearly all actives have a fitted effect of over 40% in size
Summary of the method: as §1

Measured: Potency
Potency is the fitted concentration of half-maximal effect.

O=C(Nc1ncc(SCCN2CCCC2)s1)[C@]1(c2ccc(S(=O)(=O)C3CC3)cc2)C[C@@H]1C1CCCCC1
active: [1] 5.26 µM | [2] 23.5 µM | [3] 14.8 µM | [4] 20.9 µM | [5] 26.4 µM | [6] 20.9 µM | [7] 16.6 µM | [8] 20.9 µM | [9] 23.5 µM | [10] 7.43 µM | [11] 18.7 µM | [12] 18.7 µM | [13] 14.8 µM | [14] 16.6 µM | [15] 23.5 µM | [16] 8.33 µM | [17] 10.5 µM

CN1CC(=O)NC1=NC(=O)Nc1cccc(Cl)c1
inactive: [1] | [9]
active: [2] 18.7 µM | [3] 20.9 µM | [4] 16.6 µM | [5] 26.4 µM | [6] 26.4 µM | [7] 18.7 µM | [8] 14.8 µM | [10] 2.96 µM | [12] 13.2 µM | [13] 23.5 µM | [14] 18.7 µM | [15] 18.7 µM | [16] 20.9 µM | [17] 23.5 µM

O=C(CO)N1CCC(c2[nH]nc(-c3ccc(Cl)cc3)c2-c2ccncn2)CC1
active: [3] 0.148 µM | [6] 20.9 µM | [7] 0.662 µM | [9] 0.332 µM | [14] 3.32 µM | [15] 0.59 µM
inactive: [1] | [2] | [4] | [5] | [8] | [11]
